# The supplement of paper PMC11417369
# Whole data set: some 25,000 sequences, median “ln(normalized median fluorescence intensity)” near 9.7, cut for the highest 2% near 11. The sample holds the highest values, similar sequences and a random draw of the others, so the mix is not that of the screen.
# System: PfAP2-HC AP2 domain (GST-tagged)
# Experiment: gcPBM binding intensity (ln(normalized median fluorescence intensity)); higher = stronger DNA binding
# Summary of the method: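 After 1 h on an Agilent 4 × 180k array of primer-extended double-stranded 36-bp intergenic genomic probes and negative controls, bound GST-tagged P. falciparum DNA-binding domains were detected with Alexa488 anti-GST antibody and scanned at 488 nm. The domains had been expressed in E. coli, and binding took place in 1× PBS with 1% milk, 0.2 mg/ml BSA, 0.5% salmon testes DNA and 0.03% Triton X-100. Binding intensity is the highest Masliner-normalised natural-log median intensity across replicate spots of either probe orientation.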
row,Sequence,gcPBM binding intensity (ln)
1,TTTTATTTCAATCCACAAGGGATAAAATAAAGTTTT [CACACA_negctrl_site699],9.3
2,ACACGCACATATATATAAATATATATATATATAAAT [CACACA_negctrl_site1781],10.1
3,GATATATATTAATATACACACACACCGATATATATA [CACACA_site8462],10.2
4,TATAAAAAAAAAAAAAAAAAAAAAAATATATATATA [CACACA_negctrl_site817],9.34
5,TTTTAATATTTTAAGAGTACAGAAATATATAATATG [XGTACX_site4955],9.33
6,CAAGCACAGAAACACACACACACACCGACACAGACA [CACACA_site4359],10.9
7,ATATGATTTCACAAGACACACACATACAAATTTATA [CACACA_site9296],10.1
8,AAGGTGGAAACAATTACACACACACTAATAAAAAAA [CACACA_site9051],10.8
9,GGACAACAAACAAACACACACAAAAAAAAAATAAAA [CACACA_site3791],11
10,TTTTAATTAAGACACACACACACATATAAATATGTA [CACACA_site7144],11
11,AAAAAAAATAAACACACACACATACCCATAAATATA [CACACA_site5980],10.4
12,TTGGCATACAGACACACACACACACGCCCACATATA [CACACA_site6425],10.7
13,TGTTAATTATAAATTTGTACTTATTTTTACAAAATA [XGTACX_site6598],9.48
14,TTAAAAAAAAAACACACACACATACACATATATATA [CACACA_site3299],11.1
15,TAAAATAACTCACAAAGTACAAAAATAAGCATATGA [XGTACX_site7046],9.79
16,TTATGTTGTAAATACACACATACATATACATACACA [CACACA_site733],9.91
17,TTATAACTTTTCACAAGTACATATATATATGTATAA [XGTACX_site2306],9.53
18,CGTATTTATATAATTACACACCATATTTTAATTATT [CACACA_site5960],9.76
19,AAAAAACAAAAAAAAAAAAAAATAATACAATATAAT [CACACA_negctrl_site1630],9.56
20,ATATATGGGGCGCAGGAAAAGAGTTTTGGAAATAAA [CACACA_negctrl_site1265],9.63
21,AATACAGACAGACACACACACAAAATAAAATACAAA [CACACA_site245],10.5
22,AAAAAAATAGTCTTCTTGCACTTTTTAATTTATTTT,9.6
23,CACAGACACGGACACACACACACACCGATATATATA [CACACA_site4353],11.2

row,Sequence,gcPBM binding intensity (ln)
1,ATACATATATATATATGTACACACATTAATAAAAAA [XGTACX_site6874],9.89
2,AAAAAAAAAAAAAATACACACAAACACAAATTAAAT [CACACA_site5982],10.8
3,GTAATATGTATCCATACACACATACAGTTTATTTGC [CACACA_site6540],9.96
4,TGAAAATGGGAACCGTGTACAGGGCAGTTATAGGGG [XGTACX_site2950],9.87
5,TTTTTTTATATTTTTAGTACACATTGGTATATATAT [XGTACX_site4114],9.78
6,ATATTTGTAATTATTAAACACACACTAATTATATAT [CACACA_site8803],9.9
7,AAAATTCATAAATACACACACGCACATATATATATA [CACACA_site4227],10.2
8,CATAAAATATAAAACACACACACATATATATATATA [CACACA_site223],10.7
9,AAACAATTTAGACATACACACAAAAATAATATTATA [CACACA_site384],10.3
10,CTAAGAAAAAATAAAGCACACAAATATTTTAAAAAC [CACACA_site9094],9.93
11,AAAATATATTAAGGCACACACATACAGATATATATA [CACACA_site5951],11.1
12,AACCACAGACATATAACACACATATACAATATATAT [CACACA_site5142],10.4
13,ATATATAACGTGCACACACACATTTACGTATGAATA [CACACA_site6948],10
14,CATATAAATAAATACACACACACACGCCTTATAATT [CACACA_site7830],11.6
15,TATAAACACCCATATAAACACACATACATACATACA [CACACA_site8791],10.2
16,AAGGTAAACAGACACACACACATACAAAAAAAAAAA [CACACA_site3768],10.8
17,ATTACATACACGCGCACACACAAAAAAAAAAAAAAA [CACACA_site1334],9.98
18,CATATACACGAACACACACACATATAAATAAATATA [CACACA_site6379],10.6
19,TATATATATATATATATATATATTTTTATTATATAT [XGTACX_negctrl_site89],9.89
20,CAAAAGAAGGTAAACACACACACACGCATACAAAAA [CACACA_site7724],10.4
21,TATTTTTTGAAAAGTTCACACATCCAACTCGAGTTG [CACACA_site4412],9.62
22,TTTATTAGTAATTATACACACATATAAAATGAATAA [CACACA_site6754],9.67
23,TCATTTCACGGACACACACACACAATATATTTCCTT [CACACA_site6023],10.9

row,Sequence,gcPBM binding intensity (ln)
1,ATTAAATAAAATCATGCACACAATATATATTTTAAG [CACACA_site2495],9.71
2,AATACACCCAGACACACACACAAAAAAAAAAAAAAA [CACACA_site513],10.1
3,TCAAAGCACACATACACACACATATAGATTTATATA [CACACA_site6272],10.2
4,AAAAAAAAAAGACACACACACATATAAATATAAATA [CACACA_site6899],11.5
5,AAGCAAACATATTAATGTACACACACCCACACACAA [XGTACX_site5806],11.1
6,ATCATAAATATAGCAACACACGGATTACATAAAATA [CACACA_site2796],9.85
7,ATACATATGTATATTTGTACATATTAGACAATCTTA [XGTACX_site6706],9.37
8,TATCATGGGTGTATTTCACACACGGATAATCATTTA [CACACA_site8211],9.83
9,AAAATATATTAAGGCACACACATACATATATATATA [CACACA_site3723],10.7
10,TTATATATTTTTAGGTGTACTTTTTTTTTTTTTTTT [XGTACX_site8164],9.54
11,AGACAGCGCACAAACACACAAACACCCACCCACATA [CACACA_site451],11.3
12,AATTAAACTCACACCACACACAAAAAAAAAAAAAAA [CACACA_site693],10.3
13,AAAAAAAATAGACACACACACATACACATAAATATA [CACACA_site7742],10.5
14,CAAGGAACCAGACACACACACATAAATGTATATATA [CACACA_site752],10.2
15,TAAAGAAATAAATACATACACACATATATATATATA [CACACA_site3363],9.89
16,TATATATAGAAACACACACACATATATATATATATA [CACACA_site773],10.5
17,ACCATATAAATAAACACACACACACCGATATATATA [CACACA_site5310],10.6
18,ATATATAATATTTATTGTACTATTTTATTTTTATAA [XGTACX_site705],9.62
19,TTATATATATATGTATGTACTTATAACTTTTATTAG [XGTACX_site3190],9.6
20,TATATCAAAATACATACACACATTTGTATATACATT [CACACA_site2696],10
21,AAAAAAAAAAAATACACACACATAAAAAAAAAAATA [CACACA_site1858],10.9
22,TCAAAGCACCCATACACACACATATATATATATATA [CACACA_site4317],10.5
23,ATAGACAGCGCACAAACACACAAACACCCACCCACA [CACACA_site8043],10.1

row,Sequence,gcPBM binding intensity (ln)
1,AAAAAAAACAGACACATACACACAAAAATGTTATAA [CACACA_site82],10.9
2,ATATAATATATATATAAACACACAAAAAAAATTATA [CACACA_site8434],9.97
3,AAAAAACTTCACATATGTACTTAAAAAAAATTAAAA [XGTACX_site2368],9.43
4,AATGGCAAAATAGGCACACACACATATACATATATA [CACACA_site1058],10.9
5,CATACACCCATACATACACACATACATATATATATA [CACACA_site8591],9.98
6,AAGGATATAACATACACACACACACGGATATAAATA [CACACA_site7867],11
7,TACCAAAATAGACACACACACAAAATATGTAAATAT [CACACA_site6963],11
8,TATAAAACAAATATATGTACATATCATAGTATAATA [XGTACX_site2965],9.75
9,ATTTATATGTGGAGCAGTACGCACTCTCACAATTAA [XGTACX_site7252],9.44
10,TATATATATATATATATATATATTAATATATATTAC [XGTACX_negctrl_site103],9.62
11,TAAATCCGCACGCACACACACATATTAATAAAAAAA [CACACA_site7800],10.5
12,AAATATATATATATAATACACACTAAAGTAACATAA [CACACA_site2870],10
13,AAAATATAATATATTACACACATATATTTTATAAGT [CACACA_site668],9.82
14,AAACTTGTAAGAAACACACACACACGCATATAAATA [CACACA_site6518],10.7
15,AACAAAATAAGACACACACACAAATGTACCTATATA [CACACA_site7189],10.4
16,AAAATATATATAACTTGTACATATACATACGTATAT [XGTACX_site4570],9.77
17,ATATATAGGTTCCCTTTTCTTTTTTTTTTTTTTTTT [CACACA_negctrl_site1159],9.39
18,TACATACACGGACACACACACATATATATATATATA [CACACA_site5883],10.7
19,GTATTACAACGACACACACACCTATATATCATAGTA [CACACA_site7877],10.5
20,AAAAAATAAAAAAAAACACACACATACAAGCATATA [CACACA_site8451],11.1
21,ATTAAATACATTAACACACACACAAATAAATACATA [CACACA_site5583],10.4
22,TGGTAATACACATACACACACACATACACATATATA [CACACA_site7312],11.4
23,AAATAATATATTCCTTGTACTTATTTCAATGAATTC [XGTACX_site7719],9.64
